Assay results published in the supplement of paper PMC8728848.
The full list was thinned out, with the strongest signals kept by preference.

Columns and labels:
Assay in all cases: glycan array binding signal (z-score within array); higher = stronger binding
Conditions in all cases: glycan notation: IUPAC condensed, linker removed
[1] = biological target: Fuc(a1-2)Gal(b1-4)[Fuc(a1-3)]GlcNAc(b1-3)GalNAc
Outline: (§1)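 The Consortium for Functional Glycomics database supplied 3228 glycan arrays, of which those lacking an available protein sequence were dropped. The binding signal, a within-array Z-score, was averaged across arrays of the same protein sequence and across linkers. Negative scores can be read as non-binding.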

[2] = biological target: Fuc(a1-2)Gal6S(b1-3)GlcNAc6S
Outline: as §1

Fuc(a1-2)Gal6S(b1-4)Glc = biological target: Fuc(a1-2)Gal6S(b1-4)Glc
Outline: as §1

[3] = biological target: Fuc(a1-2)[Gal(a1-3)]Gal(b1-3)GlcNAc(b1-2)Man(a1-3)[Fuc(a1-2)[Gal(a1-3)]Gal(b1-3)GlcNAc(b1-2)Man(a1-6)]Man(b1-4)GlcNAc(b1-4)GlcNAc
Outline: as §1

[4] = biological target: Fuc(a1-2)[Gal(a1-3)]Gal(b1-3)GlcNAc(b1-3)GalNAc
Outline: as §1

[5] = biological target: Fuc(a1-3)[Gal(b1-4)]GlcNAc
Outline: as §1

[6] = biological target: Fuc(a1-3)[Gal(b1-4)]GlcNAc(b1-2)Man
Outline: as §1

[7] = biological target: Fuc(a1-3)[Gal(b1-4)]GlcNAc(b1-2)Man(a1-3)[Fuc(a1-3)[Gal(b1-4)]GlcNAc(b1-2)Man(a1-6)]Man(b1-4)GlcNAc(b1-4)GlcNAc
Outline: as §1

[8] = biological target: Fuc(a1-3)[Gal3S(b1-4)]GlcNAc
Outline: as §1

[9] = biological target: Fuc(a1-3)[GalNAc(b1-4)]GlcNAc
Outline: as §1

[10] = biological target: Gal(a1-3)Gal(b1-3)[Fuc(a1-4)]GlcNAc(b1-2)Man(a1-3)[Gal(a1-3)Gal(b1-3)[Fuc(a1-4)]GlcNAc(b1-2)Man(a1-6)]Man(b1-4)GlcNAc(b1-4)GlcNAc
Outline: as §1

Gal(a1-3)Gal(b1-4)GlcNAc = biological target: Gal(a1-3)Gal(b1-4)GlcNAc
Outline: as §1

[11] = biological target: Gal(b1-3)GlcNAc(b1-2)Man(a1-3)[GlcNAc(b1-4)][Gal(b1-3)GlcNAc(b1-2)Man(a1-6)]Man(b1-4)GlcNAc(b1-4)GlcNAc
Outline: as §1

[12] = biological target: Gal(b1-3)GlcNAc(b1-3)GalNAc
Outline: as §1

[13] = biological target: Gal(b1-4)GlcNAc(b1-3)Gal(b1-3)GlcNAc
Outline: as §1

[14] = biological target: Gal(b1-4)GlcNAc(b1-3)Gal(b1-4)GlcNAc(b1-2)Man(a1-3)[Gal(b1-4)GlcNAc(b1-3)Gal(b1-4)GlcNAc(b1-2)Man(a1-6)]Man(b1-4)GlcNAc(b1-4)GlcNAc
Outline: as §1

[15] = biological target: Gal(b1-4)GlcNAc(b1-3)Gal(b1-4)GlcNAc(b1-3)Gal(b1-4)GlcNAc
Outline: as §1

[16] = biological target: Gal(b1-4)GlcNAc(b1-3)Gal(b1-4)GlcNAc(b1-3)Gal(b1-4)GlcNAc(b1-2)Man(a1-3)[Gal(b1-4)GlcNAc(b1-3)Gal(b1-4)GlcNAc(b1-3)Gal(b1-4)GlcNAc(b1-2)Man(a1-6)]Man(b1-4)GlcNAc(b1-4)GlcNAc
Outline: as §1

[17] = biological target: Gal(b1-4)GlcNAc(b1-3)Gal(b1-4)GlcNAc(b1-3)[Gal(b1-4)GlcNAc(b1-3)Gal(b1-4)GlcNAc(b1-6)]GalNAc
Outline: as §1

Gal3S6S(b1-4)GlcNAc6S = biological target: Gal3S6S(b1-4)GlcNAc6S
Outline: as §1

Gal4S(b1-4)GlcNAc = biological target: Gal4S(b1-4)GlcNAc
Outline: as §1

Gal4S6S(b1-4)GlcNAc = biological target: Gal4S6S(b1-4)GlcNAc
Outline: as §1

Gal6S(b1-3)GlcNAc6S = biological target: Gal6S(b1-3)GlcNAc6S
Outline: as §1

Gal6S(b1-4)GlcNAc6S = biological target: Gal6S(b1-4)GlcNAc6S
Outline: as §1

[18] = biological target: GalNAc(a1-3)GalNAc(a1-3)Gal(a1-4)Gal(b1-4)GlcNAc
Outline: as §1

GalNAc3S(b1-4)GlcNAc = biological target: GalNAc3S(b1-4)GlcNAc
Outline: as §1

GalNAc4S6S(b1-4)GlcNAc = biological target: GalNAc4S6S(b1-4)GlcNAc
Outline: as §1

[19] = biological target: GlcNAc(b1-2)[GlcNAc(b1-6)]Man(a1-6)[GlcNAc(b1-2)Man(a1-3)]Man(b1-4)GlcNAc(b1-4)[Fuc(a1-6)]GlcNAc
Outline: as §1

[20] = biological target: GlcNAc(b1-3)Gal(b1-3)GalNAc
Outline: as §1

[21] = biological target: GlcNAc(b1-3)Gal(b1-4)GlcNAc(b1-2)Man(a1-3)[GlcNAc(b1-3)Gal(b1-4)GlcNAc(b1-2)Man(a1-6)]Man(b1-4)GlcNAc(b1-4)GlcNAc
Outline: as §1

[22] = biological target: GlcNAc(b1-3)Gal(b1-4)GlcNAc(b1-3)Gal(b1-4)GlcNAc(b1-2)Man(a1-3)[GlcNAc(b1-3)Gal(b1-4)GlcNAc(b1-3)Gal(b1-4)GlcNAc(b1-2)Man(a1-6)]Man(b1-4)GlcNAc(b1-4)GlcNAc
Outline: as §1

[23] = biological target: GlcNAc(b1-3)Gal(b1-4)GlcNAc(b1-3)Gal(b1-4)GlcNAc(b1-2)[GlcNAc(b1-3)Gal(b1-4)GlcNAc(b1-3)Gal(b1-4)GlcNAc(b1-6)]Man(a1-6)[GlcNAc(b1-3)Gal(b1-4)GlcNAc(b1-3)Gal(b1-4)GlcNAc(b1-2)Man(a1-3)]Man(b1-4)GlcNAc(b1-4)[Fuc(a1-6)]GlcNAc
Outline: as §1

[24] = biological target: GlcNAc(b1-4)GlcNAc(b1-4)GlcNAc
Outline: as §1

[25] = biological target: GlcNAc6S(b1-3)Gal(b1-4)GlcNAc
Outline: as §1

[26] = biological target: Man(a1-2)Man(a1-3)[Man(a1-6)]Man(a1-6)[Man(a1-2)Man(a1-3)]Man(b1-4)GlcNAc(b1-4)GlcNAc
Outline: as §1

[27] = biological target: Man(a1-2)Man(a1-6)[Man(a1-3)]Man(a1-6)[Man(a1-2)Man(a1-2)Man(a1-3)]Man(b1-4)GlcNAc(b1-4)GlcNAc
Outline: as §1

[28] = biological target: Neu5Ac(a2-3)Gal(b1-3)[GlcNAc(b1-6)]GalNAc
Outline: as §1

[29] = biological target: Neu5Ac(a2-3)Gal(b1-4)GlcNAc(b1-2)Man
Outline: as §1

[30] = biological target: Neu5Ac(a2-3)Gal(b1-4)GlcNAc(b1-2)[Neu5Ac(a2-3)Gal(b1-4)GlcNAc(b1-6)]Man(a1-6)[Neu5Ac(a2-3)Gal(b1-4)GlcNAc(b1-2)Man(a1-3)]Man(b1-4)GlcNAc(b1-4)GlcNAc
Outline: as §1

[31] = biological target: Neu5Ac(a2-3)Gal(b1-4)GlcNAc(b1-3)Gal(b1-4)GlcNAc(b1-3)Gal(b1-4)GlcNAc
Outline: as §1

[32] = biological target: Neu5Ac(a2-3)[GalNAc(b1-4)]Gal(b1-4)GlcNAc(b1-3)GalNAc
Outline: as §1

[33] = biological target: Neu5Ac(a2-6)Gal(b1-4)GlcNAc(b1-2)Man
Outline: as §1

[34] = biological target: Neu5Ac(a2-6)Gal(b1-4)GlcNAc(b1-3)Gal(b1-3)GlcNAc
Outline: as §1

[35] = biological target: Neu5Ac(a2-8)Neu5Ac(a2-3)[Gal(b1-3)GalNAc(b1-4)]Gal(b1-4)Glc
Outline: as §1

[36] = biological target: Neu5Ac(a2-8)Neu5Ac(a2-3)[GalNAc(b1-4)]Gal(b1-4)Glc
Outline: as §1

[37] = biological target: Neu5Ac(a2-8)Neu5Ac(a2-8)Neu5Ac(a2-3)[GalNAc(b1-4)]Gal(b1-4)Glc
Outline: as §1

[38] = biological target: Neu5Gc(a2-3)Gal(b1-3)[Fuc(a1-4)]GlcNAc
Outline: as §1

Neu5Gc(a2-3)Gal(b1-4)Glc = biological target: Neu5Gc(a2-3)Gal(b1-4)Glc
Outline: as §1

[39] = biological target: Neu5Gc(a2-6)Gal(b1-4)GlcNAc
Outline: as §1

B1: Pbx2 (Cryptococcus neoformans) (protein)
chain: AVSPLPSSTELVFYSQKRRRRRICSTATGSLSTPDPTRMTSDPYKRVGMRFSSVPRLLITFLSLLLLVSAAPPCVRFADYDSINQMFIDGGPGTKVLLCPNRLYRLSGPIIFTAADQEIATYGYPTGSERAVLRVEGRNTATAIQGDCRRCARVSVKNLVVDGNRKKLGRMRDFQLATGLVVLGGNEGQSIQNSWIKNPRGFTAIHIREGDKLQCSGARVEKNEIGPVGEEYDPEKDGDDPEMSPLGRPLADGVSIACRDSFIRDNTFRDNTDAAIVVYCSPGTLIHANHIFAQSLSAMAGILMVDSTPFNGDYTGTVVRSNIIDAVSRTIRVGIGIGPTVWSDDTETILTGGSVIGNGLKGRYMGYGIAAAGLKQWTIKDNWDEAKHEGRKSARCFDEPVNPDPIGLLYNRPTMEDCTVQSGFADHDFQYLVCIDGLYDKTNPPKHDPAPLAHDPSPTNAQEDNTVQQDGGDSKSKSIEQPREASDIEAEPSVEKMFSTGSEMMDDVLEHSHQRMHEVIDHLSRRIDILGAASAGKGSGDSKISEVLDPAMSSHLEKLQRKIEHLEFSLRSQIETAIQLRSAIQGWDQEMALVTDWEYDILLDVRHKLELSSYPHDQPLDPRLMRGQSYLNNEAVLVDDHSHPSLEGENLRAMSDRARLNANEEA
glycan array binding signal (z-score) [1]: 5.82
glycan array binding signal (z-score) [2]: 3.8
glycan array binding signal (z-score) (Fuc(a1-2)Gal6S(b1-4)Glc): -0.497
glycan array binding signal (z-score) [3]: -0.446
glycan array binding signal (z-score) [4]: -0.12
glycan array binding signal (z-score) [5]: -0.094
glycan array binding signal (z-score) [6]: -0.041
glycan array binding signal (z-score) [7]: 0.271
glycan array binding signal (z-score) [8]: 0.057
glycan array binding signal (z-score) [9]: -0.291
glycan array binding signal (z-score) [10]: -0.392
glycan array binding signal (z-score) (Gal(a1-3)Gal(b1-4)GlcNAc): -0.346
glycan array binding signal (z-score) [11]: 0.625
glycan array binding signal (z-score) [12]: 0.091
glycan array binding signal (z-score) [13]: -0.114
glycan array binding signal (z-score) [14]: 4.98
glycan array binding signal (z-score) [15]: 0.154
glycan array binding signal (z-score) [16]: 4.44
glycan array binding signal (z-score) [17]: 2.83
glycan array binding signal (z-score) (Gal3S6S(b1-4)GlcNAc6S): 6.21
glycan array binding signal (z-score) (Gal4S(b1-4)GlcNAc): -0.339
glycan array binding signal (z-score) (Gal4S6S(b1-4)GlcNAc): 2.65
glycan array binding signal (z-score) (Gal6S(b1-3)GlcNAc6S): 3.95
glycan array binding signal (z-score) (Gal6S(b1-4)GlcNAc6S): 2.56
glycan array binding signal (z-score) [18]: 0.168
glycan array binding signal (z-score) (GalNAc3S(b1-4)GlcNAc): -0.522
glycan array binding signal (z-score) (GalNAc4S6S(b1-4)GlcNAc): 6.54
glycan array binding signal (z-score) [19]: -0.377
glycan array binding signal (z-score) [20]: -0.436
glycan array binding signal (z-score) [21]: -0.424
glycan array binding signal (z-score) [22]: 3.17
glycan array binding signal (z-score) [23]: 1.33
glycan array binding signal (z-score) [24]: -0.147
glycan array binding signal (z-score) [25]: -0.104
glycan array binding signal (z-score) [26]: -0.065
glycan array binding signal (z-score) [27]: 0.275
glycan array binding signal (z-score) [28]: -0.075
glycan array binding signal (z-score) [29]: 4.34
glycan array binding signal (z-score) [30]: 0.027
glycan array binding signal (z-score) [31]: -0.461
glycan array binding signal (z-score) [32]: -0.206
glycan array binding signal (z-score) [33]: 0.729
glycan array binding signal (z-score) [34]: -0.368
glycan array binding signal (z-score) [35]: 0.256
glycan array binding signal (z-score) [36]: -0.131
glycan array binding signal (z-score) [37]: 0.212
glycan array binding signal (z-score) [38]: -0.266
glycan array binding signal (z-score) (Neu5Gc(a2-3)Gal(b1-4)Glc): -0.241
glycan array binding signal (z-score) [39]: -0.317
